Screening data: PubChem BioAssay, National Center for Advancing Translational Sciences (NCATS)
D3 antag: blocks the human D3 dopamine receptor. D3R cells, DiscoveRx beta-arrestin luminescence, antagonist mode; active compounds read low. max response, negative = inhibition, %. actives 2.5% (n = 360,000). AID 652054; in the data active means max response below about -50%; inconclusive means no clear call, values can overlap the other calls; further: on the % scale 0 is the no-effect control and ±100 the full control effect
Target sequence (P35462 whole entry, looked up): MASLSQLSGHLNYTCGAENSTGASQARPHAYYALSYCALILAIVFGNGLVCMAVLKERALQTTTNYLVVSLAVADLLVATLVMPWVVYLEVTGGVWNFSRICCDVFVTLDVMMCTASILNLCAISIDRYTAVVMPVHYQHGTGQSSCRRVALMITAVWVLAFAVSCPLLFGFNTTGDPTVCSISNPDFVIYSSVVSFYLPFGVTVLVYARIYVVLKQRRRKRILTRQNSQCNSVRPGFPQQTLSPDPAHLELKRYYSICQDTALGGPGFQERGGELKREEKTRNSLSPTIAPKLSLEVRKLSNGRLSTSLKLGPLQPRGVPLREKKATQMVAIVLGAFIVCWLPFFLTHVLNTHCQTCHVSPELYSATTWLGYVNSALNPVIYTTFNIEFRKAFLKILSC
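Cells expressing the human receptor were seeded at 1500 cells/well, incubated overnight at 37 degrees C in 5% CO2, then exposed to library compounds with dopamine controls for 90 minutes at 37 degrees C before luminescent detection.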
B2AR arrestin: beta2AR (human) beta-arrestin recruitment activity | AID 492947 | P07550 | actives 0.02% (n = 330,000) | Potency, µM (top dose mostly 46.1 µM), for inactives: at the top dose activation, actives largely listed as activators | beta-arrestin recruitment to beta2AR, cell-based reporter; active means well fitted activation curve with a large enough effect; inconclusive means small, poorly fitted or top-dose-only effect;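 further: potency means the concentration at half of the fitted maximal effect; 0% = DMSO controls and full agonism = EC100 isoproterenol or metaproterenol; nearly all actives have a fitted effect of over 65% in size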
D3 ag: activates the human D3 dopamine receptor. P35462. D3R DiscoveRx beta-arrestin cells, luminescence, 90 min. max activation, %. actives 0.58% (n = 410,000). AID 652048; in the data active means max activation above about 30%; further: 0% is about no effect
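Agonist-mode cell screen: cells plated at 1500/well and incubated overnight at 37 °C, then exposed to library compounds for 90 min at 37 °C. Detection reagent was added for 30–60 min at room temperature, and luminescence was read.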
Giardia killer: Giardia lamblia killing. activity change, % at 7.66 µM, hits read low. Giardia lamblia trophozoite viability. actives 0.15% (n = 340,000); in the data active means activity change below about -80%; inconclusive means between about -30% and that limit;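 further: parasites exposed to compound for two days anaerobically before the ATP read; on the % scale 0 is the no-effect control and ±100 the full control effect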
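Anaerobic 48 hrs incubation at 37 deg C of 100 trophozoites/well with test compounds; ATPLite 1-Step luminescence, 15-30 min RT, reports cellular ATP as viability.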
Starred values were filed as active, the others as inactive; ? = inconclusive; / = no result shown. A selection: hits, their analogues and other compounds. The true share with any hit is near 2.8%.

SMILES | D3 antag | B2AR arrestin | D3 ag | Giardia killer
O=C(c1ccc(Br)cc1)N1CCN(CCc2ccncc2)CC1 | / | / | -38 | /
CCOC(=O)c1c(-c2ccc(C)o2)csc1NC(=O)COC(=O)c1cccs1 | 0 | 0% | 1 | 28
O=C(Nc1nc(-c2cccs2)cs1)c1ccc([N+](=O)[O-])o1 | -20 | -1% | -6 | -82*
CCC(=O)NC(c1cccs1)c1cc(Br)c2cccnc2c1O (stereo not drawn) | / | -1% | / | /
CCCCN(CC)S(=O)(=O)c1ccc(C(=O)Nc2nnc(COC)o2)cc1 | -65* | 0% | 6 | -18
CCOC(=O)[C@@H](CCc1ccccc1)N[C@H](C)C(=O)N1[C@H](C(=O)O)C[C@@H]2CCC[C@@H]21 | -54* | -1% | -20 | 3
COC(=O)CN1C(=O)[C@@H]2[C@H](C1=O)[C@@H]1CC(C(=O)OC)=C[C@@H](C(=O)OC)C3C1=C(C(=O)[C@@]3(C)NC(=O)c1ccccc1)[C@@H]2C (stereo partly drawn) | / | / | / | -19
O=C(Nc1ccc(Cc2ccncc2)cc1)c1cccs1 | -19 | 0% | 31* | -17
C=CCn1c(SCC(=O)c2cc(C)n(C(C)COC)c2C)nc2sc(C)c(C)c2c1=O (stereo not drawn) | 20 | 0% | 60* | -12
Cc1ccc(O)c(NC(=S)NC(=O)Cc2ccc(Cl)cc2)c1 | ? | -1% | -10 | 6
CN(Cc1cnccn1)Cc1ccccc1OCC(O)CN1CCc2ccccc2C1 (stereo not drawn) | -83* | 0% | -20 | 11
Cc1nn(CCC(=O)NNC(=S)NCC(C)C)c(C)c1Br | -104* | 9% | -53 | -3
O=S(=O)(NCC(c1cccs1)S(=O)(=O)c1ccccc1)c1ccc(F)cc1 (stereo not drawn) | / | / | -10 | /
O=[N+]([O-])c1ccccc1C=NNC(=S)NN=Cc1ccccc1[N+](=O)[O-] | -58* | / | -23 | -12
CC(C)(C)C(C(=O)NCc1ccccc1)N1CCN(CCN2CCOCC2)CC1 (stereo not drawn) | -64* | / | -18 | /
COc1ccc(C2C(C(N)=O)=C(C)Nc3nc(SCc4ccccc4Cl)nn32)cc1OC (stereo not drawn) | / | / | -11 | /
CC1CCN(C(=O)Cn2cc(SCC(=O)Nc3ccccc3C(F)(F)F)c3ccccc32)CC1 | / | / | 10 | /
COCCn1nnnc1SCC(=O)c1ccc(F)cc1 | -67* | 0% | -3 | 10
O=Cc1ccc(O)c2ncccc12 | -83* | 6.3µM* | -25 | 29
c1ccc(N2CCN(Cc3ccsc3)CC2)nc1 | ? | 0% | 53* | -3
Cc1ccccn1 | / | / | 11 | /
C[C@@H](/C=C/c1ccc2ccccc2c1)C1COC(=O)C[C@H]1O (stereo partly drawn) | / | / | / | 23
Cc1oc(-c2cccc(Cl)c2)nc1CN1CCC(C(=O)N2CCN(c3ccccn3)CC2)CC1 | -51* | / | -13 | 16
CCC(CC)C(=O)OCc1cc(=O)n2nc(C3CC3)sc2n1 | / | / | 45* | /
CCc1cccc(NC(=O)Cn2c(=O)ccc3cc(S(=O)(=O)N4CCC(C)CC4)ccc32)c1 | / | / | -5 | /
SMILES | D3 antag | B2AR arrestin | D3 ag | Giardia killer
O=[N+]([O-])c1ccc(S(=O)(=O)N2CCN(c3nc(-c4cccs4)nc4ccccc34)CC2)cc1 | / | / | / | -4
COc1cccc(Cn2c3ccc(NC(=O)Cc4cc(OC)ccc4OC)cc3c(=O)n2C)c1 | 12 | / | 3 | /
CC(=O)c1c(COC(=O)c2ccccc2)nc2ccccc2[n+]1[O-] | 30 | 0% | 2 | ?
Cc1ccccc1-c1nc(CS(=O)(=O)CC(=O)NCCCc2ccccc2)c(C)o1 | / | / | -7 | /
Cc1ccccc1C(=O)NC1CC2CCCC(C1)N2Cc1ccccc1 (stereo not drawn) | -85* | 0% | -18 | ?
O=C1C=C(c2ccc(OC(F)(F)F)cc2)C[C@@H](c2ccc(F)cc2)C1 | 0 | -1% | 14 | 20
Cc1cccc(C)c1C(O)c1ncc(-c2ccccc2F)[nH]1 (stereo not drawn) | -28 | / | -9 | /
COc1ccc([C@H]2/C=C\CN(S(=O)(=O)/C=C/c3ccccc3)[C@@H](C)C(=O)N2Cc2ccc(F)cc2)cc1 | 7 | / | 40* | -1
CCOC(=O)Cn1c(=NC(=O)c2ccc([N+](=O)[O-])s2)sc2ccccc21 | 10 | 0% | -5 | -96*
CCOC(=O)c1c(NC(=O)c2cc(-c3ccccc3)on2)sc2c1CCCC2 | / | / | 4 | /
CCO[C@H]1OC(C(=O)N2CCCCCCC2)=C[C@@H](c2ccccc2)[C@@H]1CCCO | 6 | 0% | 7 | 28
COc1ccc(NC(=O)C(Cl)=C(Cl)Cl)cn1 | 6 | 0% | 7 | -2
